From PubChem
KB-V1 cytotox: kills drug-selected multidrug resistant KB-V1 cells. Potency, µM (doses to about 46.1 µM), usual class: cytotoxic. AID 1347076. 400,000 tested, 3.4% active. KB-V1 MDR cells viability, CellTiter-Glo, 72 h; also: nearly all actives have a fitted effect of over 60% in size
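Luminescent ATP read-out (CellTiter-Glo, 10 min) measures survival of drug-selected KB-V1 MDR cells after 72 h, 37 degrees C compound exposure. Medium: phenol-red-free DMEM, 10% FBS. Values from fitted concentration-response curves.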
KB-3-1 tox: kills parental KB-3-1 adenocarcinoma cells; 400,000 tested, 1.4% active; Potency, µM (highest dose often 46.1 µM), usual class: cytotoxic; AID 1347075; KB-3-1 viability, CellTiter-Glo ATP luminescence, 72 h; also: nearly all actives have a fitted effect of over 60% in size
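Using CellTiter-Glo luminescence, growth of non-resistant KB-3-1 adenocarcinoma cells is assessed 72 h after pin-tool compound addition at 37 °C. Normalized responses across the concentration series yield fitted curves.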
HT1080-NT tox: kills 2HG-producing HT-1080-NT fibrosarcoma cells; HT-1080-NT fibrosarcoma viability, CellTiter-Glo ATP luminescence, 48 h; Potency, µM (top dose mostly 46.1 µM), actives largely listed as cytotoxic; 360,000 tested, 1.6% active; AID 686970;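 also: NT is the 2HG producing partner of a matched IDH1 knockdown line; nearly all actives have a fitted effect of over 55% in size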
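HT-1080-NT fibrosarcoma cells (2HG-overproducing), 750 cells/well in RPMI with 5% FBS, dosed after 2 h and incubated 48 h at 37C. CellTiter-Glo luminescence normalized to DMSO and no-cell wells; concentration-response curves fitted and classed.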
TDP1 cell noCPT: qHTS for Inhibitors of human tyrosyl-DNA phosphodiesterase 1 (TDP1): qHTS in cells in absence of CPT | DT40 Tdp1-/- hTDP1 cells, no CPT, ATP luminescence, 48 h | Potency, µM (highest dose often 46.2 µM), hits mostly inhibitors | 420,000 tested, 15% active; also: nearly all actives have a fitted effect of over 55% in size
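Growth of hTDP1-complemented DT40 Tdp1-knockout cells is measured by ATP luminescence after at least 48 hr compound exposure at 37 °C, with DMSO substituting for the 20 nM CPT used in the parallel screen.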
TDP1 cell CPT: DT40-hTDP1 cell growth loss with CPT. Potency, µM (series often up to 46.2 µM), hits mostly inhibitors. 420,000 tested, 12% active. chicken DT40 Tdp1-/-;hTDP1 cells + 20 nM CPT, ATP luminescence, 48 h. AID 686979; also: nearly all actives have a fitted effect of over 55% in size
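Cell growth measured by CellTiter-Glo luminescence after a minimum 48 h, 37 C compound exposure with 20 nM CPT in Tdp1-knockout DT40 cells stably expressing hTDP1, seeded 400/well; qHTS titration format.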
HT1080 IDH1KD tx: kills HT-1080 cells with IDH1 knockdown. HT-1080 IDH1 knockdown viability, ATP luminescence, 48 h. Potency, µM (top dose mostly 46.1 µM), most hits filed as cytotoxic. 360,000 tested, 2% active
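% activity derives from luminescence (CellTiter-Glo), normalised to DMSO and no-cell wells. HT-1080-IDH1KD cells, 750/well, had 48 h compound exposure at 37 °C.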
Hits are given with their value; [ ] = another dose, or the depositor's remark. Only some compounds are listed: those with a hit (about 19% of all), similar ones and a draw of the others. Calls follow the shape of the dose curve; as a rule, active = well fitted curve in the direction sought with a large enough effect; inconclusive = small, poorly fitted or top-dose-only effect, or another doubt; inactive = no such curve, though single readings can be large; an effect the other way counts as inactive or inconclusive.

Cc1ccc(CNC(=O)C(=O)Nc2nccs2)cc1 was read as KB-V1 cytotox inactive, KB-3-1 tox inactive, HT1080-NT tox inactive, TDP1 cell noCPT inactive, TDP1 cell CPT inactive and HT1080 IDH1KD tx inactive.
For COc1ccc(N(Cc2cccs2)C(=O)c2ccc(C(C)(C)C)cc2)cc1 the results were KB-V1 cytotox inactive, KB-3-1 tox inactive, TDP1 cell noCPT inconclusive and TDP1 cell CPT inconclusive.
COc1ccc(S(=O)(=O)Nc2ccc(NC(C)=O)cc2)cc1 was read as KB-V1 cytotox inactive, KB-3-1 tox inactive, HT1080-NT tox inactive[9.24 µM], TDP1 cell noCPT inconclusive, TDP1 cell CPT inactive and HT1080 IDH1KD tx inactive.
For CC(C)CNC(=O)C(=O)NN=C1CCCCCC1 the results were KB-V1 cytotox inactive, KB-3-1 tox inconclusive, HT1080-NT tox inactive, TDP1 cell noCPT inactive, TDP1 cell CPT inactive and HT1080 IDH1KD tx inactive.
Nc1nc2c(ncn2[C@@H]2O[C@H](CNCc3ccccc3)[C@@H](O)[C@H]2O)c(=O)[nH]1 was read as KB-V1 cytotox inactive, KB-3-1 tox inconclusive, HT1080-NT tox inactive, TDP1 cell noCPT inconclusive, TDP1 cell CPT inactive and HT1080 IDH1KD tx inactive.
Cc1ccc(NC(=O)CN(C)C(=O)C2CCC2)cc1 was read as KB-V1 cytotox inactive, KB-3-1 tox inactive, HT1080-NT tox inactive, TDP1 cell noCPT inactive, TDP1 cell CPT inactive and HT1080 IDH1KD tx inactive.
`CCn1cc2nc(SCC(=O)Nc3cc(OC)ccc3OC)n(Cc3ccc(Cl)cc3)c(=O)c2n1` gave KB-V1 cytotox inactive, KB-3-1 tox inactive, TDP1 cell noCPT 8.2µM and TDP1 cell CPT 12µM.
`COc1ccc([C@H]2CN(c3ccc(OC)cc3)C(=O)[C@@H]2CC(=O)Nc2ccccc2)cc1` gave KB-V1 cytotox inconclusive, KB-3-1 tox inactive, HT1080-NT tox inactive, TDP1 cell noCPT 13µM, TDP1 cell CPT inactive and HT1080 IDH1KD tx inactive.
CCCNC(=O)c1cc2n(n1)CCCN(Cc1ccc(F)cc1)C2=O was read as KB-V1 cytotox inactive, KB-3-1 tox inactive, TDP1 cell noCPT inactive and TDP1 cell CPT inactive.
`COC(=O)CC1C(=O)NCCN1C(=O)CSc1nc2cc(Cl)ccc2o1` (configuration not stated) gave KB-V1 cytotox inactive, KB-3-1 tox inactive, HT1080-NT tox inactive, TDP1 cell noCPT inactive, TDP1 cell CPT inactive and HT1080 IDH1KD tx inactive.
Screening CCOC(=O)c1c(C)c(C(=O)NCc2ccc(Cl)cc2)c(C)n1C returned KB-V1 cytotox inconclusive, KB-3-1 tox inactive, TDP1 cell noCPT inactive and TDP1 cell CPT inactive.
C=CCn1cc(CN2CCC(C(=O)Nc3ccc(Oc4cccnc4)cc3)CC2)c(C)n1 was read as KB-V1 cytotox inactive, KB-3-1 tox inactive, HT1080-NT tox inactive, TDP1 cell noCPT inactive, TDP1 cell CPT inactive and HT1080 IDH1KD tx inactive.
For C[C@]12c3[nH]c4ccc(Cl)cc4c3CCN1C(=O)[C@@H](CC(=O)NCCN1CCOCC1)C[C@@H]2C(=O)N1CCCCC1 the results were KB-V1 cytotox inactive, KB-3-1 tox inactive, HT1080-NT tox inactive, TDP1 cell noCPT 16.4µM, TDP1 cell CPT inconclusive and HT1080 IDH1KD tx inconclusive.
Cc1ccc(CNC(=O)c2cccc3c2C(=O)c2ccc(N4CCCCC4)cc2S3(=O)=O)cc1 was read as KB-V1 cytotox inactive, KB-3-1 tox inconclusive, HT1080-NT tox inactive, TDP1 cell noCPT inconclusive, TDP1 cell CPT 29µM and HT1080 IDH1KD tx inactive.
`CC(C)c1ccc(NC(=O)Nc2nc(C(N)C(C)C)cs2)cc1` (configuration not stated) gave KB-V1 cytotox inconclusive, KB-3-1 tox inconclusive, HT1080-NT tox 21µM, TDP1 cell noCPT 16µM, TDP1 cell CPT 15µM and HT1080 IDH1KD tx inconclusive.
Screening Cc1ccc(-n2c3nc(=O)n(C)c(=O)c-3cc3c(Cl)cccc32)c(C)c1 returned KB-V1 cytotox inactive, KB-3-1 tox inactive, TDP1 cell noCPT inconclusive and TDP1 cell CPT inactive.
